Among the data in PubChem BioAssay (EPA / NIEHS) are AC50 and outcome values, retold here.

Inconclusive results are not listed. Calls of active or inactive are those of the source. Rule for the calls, unless noted: active = hit-call score of the fitted dose curve at least 0.9, where 1 is the maximum; inactive = score below 0.9.

A short description of assay [1]: CEETOX_H295R_CORTIC_noMTC: CeeTox H295R High-throughput Steroidogenesis Assay for Corticosterone (CORTIC), maximum tolerated concentration (MTC) filtered results only (AID 2283917). Conditions: actives raise or lower the signal. The gist of the method: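 H295R, 10 uM forskolin prestim 48 h → test chem (0.1% DMSO final) 48 h → media MTBE extraction → HPLC-MS/MS corticosterone. Bidirectional fit vs DMSO baseline; no MTT-based MTC filtering.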

A short description of assay [2]: CEETOX_H295R_DOC_noMTC: CeeTox H295R High-throughput Steroidogenesis Assay for DOC, maximum tolerated concentration (MTC) filtered results only (AID 2283918). Conditions: actives raise or lower the signal. The gist of the method:
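H295R cells prestimulated 48 h with 10 uM forskolin, then exposed 48 h to test chemical (0.1% DMSO final). Medium 11-deoxycorticosterone extracted with MTBE, quantified by HPLC-MS/MS; bidirectional fit versus DMSO, concentrations not MTC-filtered.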

A short description of assay [3]: CEETOX_H295R_PROG_noMTC: CeeTox H295R High-throughput Steroidogenesis Assay for Progesterone (PROG), maximum tolerated concentration (MTC) filtered results only (AID 2283920). The settings on record: actives raise or lower the signal. The gist of the method:
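H295R human adrenal cells were prestimulated 48 h with 10 uM forskolin, then exposed 48 h to test chemical (0.1% DMSO final). Progesterone in medium was quantified by HPLC-MS/MS; bidirectional fitting versus DMSO, concentrations not MTC-filtered.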

Assay [4] can be described thus: CEETOX_H295R_TESTO_noMTC: CeeTox H295R High-throughput Steroidogenesis Assay for Testosterone (TESTO), maximum tolerated concentration (MTC) filtered results only (AID 2283924). Conditions: actives raise or lower the signal. The gist of the method:
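H295R cells prestimulated 48 h with 10 uM forskolin, then exposed 48 h to chemicals in 0.1% DMSO final. Testosterone in medium quantified by MTBE extraction and HPLC-MS/MS; bidirectional fit versus DMSO, concentrations […] filtered by MTT-based maximum tolerated concentration.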

The test system of assay [5] is Thyroperoxidase (TPO), gene 445522. In words: CCTE_Simmons_GUA_TPO: CCTE's Guaiacol Assay for Thyroperoxidase (TPO) Inhibition, Simmons Lab (AID 2283750; active = hit-call score of the fitted dose curve at least 0.9, where 1 is the maximum). The gist of the method: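 Porcine thyroid microsomes (25 ug) in 200mM potassium phosphate, preincubated 30 s at 37C with compound (8 concentrations, 5 nM–87.5 uM) and 35mM guaiacol; 1mM H2O2 starts reaction. Absorbance change at 450nm over first 80 s; loss of signal versus DMSO, three replicates.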

Assay [6] addresses human Phosphatase and Tensin Homolog (PTEN), PTEN (gene 5728) (UniProt P60484). In words: NVS_ENZ_hPTEN: NovaScreen (NVS) Enzymatic Assay for human Phosphatase and Tensin Homolog (PTEN) (AID 2283203; active = hit-call score of the fitted dose curve at least 0.9, where 1 is the maximum). The gist of the method: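 Cell-free recombinant human PTEN with fluorescent substrate; product separated by electrophoretic mobility shift and read by fluorescence 1 h after dosing. Primary screen in duplicate at 25 uM, actives followed in concentration series versus DMSO.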

The target of assay [7] is guinea pig Leukotriene D4 Receptor (LTD4), CYSLTR1 (gene 100135514) (UniProt Q2NNR5). Kind of assay: NVS_GPCR_gLTD4: NovaScreen (NVS) G Protein-Coupled Receptor Assay for guinea pig Leukotriene D4 Receptor (LTD4) (AID 2283248; active = hit-call score of the fitted dose curve at least 0.9, where 1 is the maximum). The gist of the method: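 Radioligand displacement on guinea pig lung membranes, 1 h incubation, filtration and scintillation counting; DMSO as negative control. Duplicate 25 uM primary screen, then singleton concentration-response up to 50 uM.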
Sequence of guinea pig Leukotriene D4 Receptor (LTD4), CYSLTR1 (gene 100135514) (Q2NNR5 whole entry, looked up): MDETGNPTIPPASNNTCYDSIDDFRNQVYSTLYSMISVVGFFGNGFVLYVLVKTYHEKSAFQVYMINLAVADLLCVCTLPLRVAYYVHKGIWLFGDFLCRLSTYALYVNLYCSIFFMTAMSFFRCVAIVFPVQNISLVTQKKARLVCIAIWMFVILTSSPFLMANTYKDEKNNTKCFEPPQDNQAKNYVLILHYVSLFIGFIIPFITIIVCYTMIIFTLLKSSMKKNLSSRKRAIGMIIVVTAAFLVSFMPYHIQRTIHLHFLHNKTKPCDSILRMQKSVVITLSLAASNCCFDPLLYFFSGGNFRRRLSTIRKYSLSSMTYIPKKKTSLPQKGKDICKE

Assay [8] deals with PGR (gene 5241) (UniProt P06401). In words: TOX21_PR_BLA_Followup_Agonist_ratio: Tox21 HEK293 Progesterone Receptor (PR) Agonism Beta-lactamase Follow-Up Assay, Ratio (AID 2283933; active = hit-call score of the fitted dose curve at least 0.9, where 1 is the maximum). The gist of the method:
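Agonist-mode follow-up in HEK293T cells carrying a UAS-driven beta-lactamase reporter, grown in 2% charcoal-stripped serum. Compounds act for 16 hr; activity is the ch2/ch1 cleavage ratio, with same-well CellTiter-Glo viability run in parallel.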

Assay [9] shares this target. In words: TOX21_PR_LUC_Followup_Agonist: Tox21 HEK293 Progesterone Receptor (PR) Agonism Luciferase Follow-Up Assay (AID 2283937). The gist of the method: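 Agonist mode: reporter cells carrying PR-A and luciferase are treated 16 h with test compounds at 37C. Luciferase induction is measured by luminescence and fitted upward against DMSO.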
For assay [10], the target named is human Purinergic Receptor P2Y, P2RY1 (gene 5028) (UniProt P47900). Kind of assay: NVS_GPCR_hPY2: NovaScreen (NVS) G Protein-Coupled Receptor Assay for human Purinergic Receptor P2Y (AID 2283281; active = hit-call score of the fitted dose curve at least 0.9, where 1 is the maximum). The gist of the method:
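Cell-free radioligand binding using U937-derived protein, 1 h after dosing, filter-based scintillation counting. Screened in duplicate at 25 uM; actives rerun as concentration-response up to 50 uM; loss of signal versus DMSO.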

Sequence of PGR (gene 5241) (P06401 whole entry, looked up): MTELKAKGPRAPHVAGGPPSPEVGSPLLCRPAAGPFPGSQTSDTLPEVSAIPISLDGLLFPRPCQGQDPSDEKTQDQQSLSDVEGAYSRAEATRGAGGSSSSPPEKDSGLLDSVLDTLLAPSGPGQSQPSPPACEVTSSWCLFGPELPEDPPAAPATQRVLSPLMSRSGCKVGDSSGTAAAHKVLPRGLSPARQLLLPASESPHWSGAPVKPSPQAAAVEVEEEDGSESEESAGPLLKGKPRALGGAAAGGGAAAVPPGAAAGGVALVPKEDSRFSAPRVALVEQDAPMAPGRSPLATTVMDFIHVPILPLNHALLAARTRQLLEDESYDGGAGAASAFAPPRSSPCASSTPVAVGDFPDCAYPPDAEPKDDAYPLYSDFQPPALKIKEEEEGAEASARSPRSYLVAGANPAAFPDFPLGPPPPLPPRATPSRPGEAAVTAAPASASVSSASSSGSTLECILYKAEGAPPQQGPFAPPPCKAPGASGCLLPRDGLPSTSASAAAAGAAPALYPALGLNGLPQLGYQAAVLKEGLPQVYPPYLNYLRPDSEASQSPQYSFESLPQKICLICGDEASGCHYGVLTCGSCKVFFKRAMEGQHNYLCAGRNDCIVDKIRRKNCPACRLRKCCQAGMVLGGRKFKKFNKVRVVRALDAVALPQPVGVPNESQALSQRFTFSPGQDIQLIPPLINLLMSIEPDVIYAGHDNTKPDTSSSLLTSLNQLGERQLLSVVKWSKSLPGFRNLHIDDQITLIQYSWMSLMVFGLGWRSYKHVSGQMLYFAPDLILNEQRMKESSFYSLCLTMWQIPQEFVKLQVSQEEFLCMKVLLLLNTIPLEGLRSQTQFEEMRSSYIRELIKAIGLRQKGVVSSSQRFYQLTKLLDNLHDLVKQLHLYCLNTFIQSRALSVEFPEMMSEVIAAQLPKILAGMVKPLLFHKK
Sequence of human Purinergic Receptor P2Y, P2RY1 (gene 5028) (P47900 whole entry, looked up): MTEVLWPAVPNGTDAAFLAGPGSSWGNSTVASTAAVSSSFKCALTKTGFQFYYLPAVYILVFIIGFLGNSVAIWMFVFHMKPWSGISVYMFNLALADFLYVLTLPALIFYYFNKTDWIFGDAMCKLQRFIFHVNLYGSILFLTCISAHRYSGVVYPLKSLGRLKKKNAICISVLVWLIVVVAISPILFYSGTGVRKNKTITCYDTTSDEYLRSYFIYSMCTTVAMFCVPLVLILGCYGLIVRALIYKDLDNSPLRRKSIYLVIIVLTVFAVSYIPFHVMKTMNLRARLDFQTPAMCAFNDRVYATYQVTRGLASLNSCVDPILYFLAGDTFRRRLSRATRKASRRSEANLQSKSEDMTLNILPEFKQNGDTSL
Sequence of human Phosphatase and Tensin Homolog (PTEN), PTEN (gene 5728) (P60484 whole entry, looked up): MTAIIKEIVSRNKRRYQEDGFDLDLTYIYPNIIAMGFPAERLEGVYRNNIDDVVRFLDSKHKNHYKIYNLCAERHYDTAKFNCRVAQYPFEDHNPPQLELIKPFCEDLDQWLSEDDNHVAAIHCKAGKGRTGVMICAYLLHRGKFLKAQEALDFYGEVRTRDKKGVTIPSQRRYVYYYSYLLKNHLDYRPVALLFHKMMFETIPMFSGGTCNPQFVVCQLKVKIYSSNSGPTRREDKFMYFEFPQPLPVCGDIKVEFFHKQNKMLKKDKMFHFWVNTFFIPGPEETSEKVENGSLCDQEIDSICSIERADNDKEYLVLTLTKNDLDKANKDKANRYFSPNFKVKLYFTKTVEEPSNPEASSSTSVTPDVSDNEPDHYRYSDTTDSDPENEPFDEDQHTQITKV

As a reminder, the AC50 is the concentration giving half of the maximal activity seen. As to `C[C@]12CC[C@H](O)C[C@H]1CC[C@@H]1[C@@H]2C[C@@H](O)[C@]2(C)[C@@H](C3=CC(=O)OC3)CC[C@]12O`, the AC50 in assay [1] is 3.91 µM (active); in assay [2] it was 10.8 µM (active); in [3], 10.7 µM (active); in assay [4], 4.25 µM (active).

On to `Nc1ccccc1`, for which the AC50 in [5] was 9.69 µM (active).

Regarding `ClC1=C(Cl)[C@]2(Cl)[C@@H]3[C@@H](Cl)[C@H](Cl)C[C@@H]3[C@@]1(Cl)C2(Cl)Cl`, the result in [6] was inactive.

Regarding `S=c1[nH]c2ccccc2[nH]1`, the call in assay [7] was inactive.

As for `N#Cc1cc(I)c(O)c(I)c1`, the outcome in the assay with PGR (gene 5241) [8] and in the assay with PGR (gene 5241) [9] was inactive.

Turning to `CCOC(=O)NC(=S)Nc1ccccc1NC(=S)NC(=O)OCC`, in [10], the outcome was inactive.
